# Only some compounds are listed: those with a hit (about 16% of all), similar ones and a draw of the others.
# uPA surface inh = qHTS for Inhibitors of Cell Surface uPA Generation; cell surface uPA generation assay, qHTS; Potency, µM (highest dose often 38.3 µM), for the others: at the highest dose activity change, negative = inhibition, actives largely listed as inhibitors; actives 0.31% (n = 330,000); AID 540303, 2011; active means well fitted inhibition curve with a large enough effect; inconclusive means small, poorly fitted or top-dose-only effect; inactive means no such curve, though single readings can be large or run the other way; tested in mouse RAW 264.7 cells; further: potency means the concentration at half of the fitted maximal effect; on the % scale 0 is the no-effect control and ±100 the full control effect; nearly all actives have a fitted effect of over 55% in size
# miR-21 act = qHTS Assay for Modulators of miRNAs and/orActivators of miR-21; HeLa miR-21 FLuc reporter, luciferase, 48 h; Potency, µM (doses to about 38.3 µM), inactives show at the highest dose activity change, positive = activation, actives largely listed as activators; 340,000 tested, under 10 active; AID 2288, 2010;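 further: % of control where 0% means no effect; miR-21 action dims this reporter so a rising signal means less miR-21 action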
#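 HeLa miR-21-FLuc reporter line, endogenous miR-21; 2000 cells/well in DMEM/10% FBS; compound titration up to ~40uM final, 48 h, 37 degree Celsius; luciferase detection reagent, 15 min lysis, CCD luminescence.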
# TDP1 inh = qHTS Assay for Inhibitors of Tyrosyl-DNA Phosphodiesterase (TDP1); recombinant TDP1, AlphaScreen DNA substrate cleavage; Tyrosyl-DNA phosphodiesterase 1 (Homo sapiens), Q9NUW8; Potency, µM (highest dose often 130 µM), inactives show at the top dose activity change, negative = inhibition, usual class: inhibitors; actives 0.28% (n = 350,000); further: potency means the concentration at half of the fitted maximal effect; on the % scale 0 is the no-effect control and ±100 the full control effect; nearly all actives have a fitted effect of over 40% in size
# Target sequence (Q9NUW8 whole entry, looked up): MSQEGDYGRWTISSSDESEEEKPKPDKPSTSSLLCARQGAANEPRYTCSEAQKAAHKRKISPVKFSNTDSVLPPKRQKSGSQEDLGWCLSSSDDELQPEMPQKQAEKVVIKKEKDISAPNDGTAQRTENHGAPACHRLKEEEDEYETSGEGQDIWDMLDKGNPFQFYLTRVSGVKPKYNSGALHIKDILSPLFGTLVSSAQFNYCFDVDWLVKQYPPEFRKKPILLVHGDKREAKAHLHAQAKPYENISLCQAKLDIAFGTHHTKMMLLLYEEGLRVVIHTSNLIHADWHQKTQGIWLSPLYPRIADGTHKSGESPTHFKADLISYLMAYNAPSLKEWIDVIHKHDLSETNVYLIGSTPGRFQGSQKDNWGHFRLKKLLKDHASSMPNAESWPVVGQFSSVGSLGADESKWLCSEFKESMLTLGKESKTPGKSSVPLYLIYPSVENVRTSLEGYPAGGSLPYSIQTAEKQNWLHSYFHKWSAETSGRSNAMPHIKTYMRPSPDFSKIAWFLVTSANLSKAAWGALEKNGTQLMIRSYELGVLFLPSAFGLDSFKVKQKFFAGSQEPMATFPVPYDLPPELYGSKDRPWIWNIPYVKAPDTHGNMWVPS
#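 Steps: enzyme plus compound, 15 min RT; add biotin/phosphotyrosine-FITC oligonucleotide (15 nM final), react 5 min; add donor/acceptor beads (10 ug/ml final), 10 min; read AlphaScreen. Tdp1 at 1 nM final.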
# DT40 TDP1 no CPT = qHTS for Inhibitors of human tyrosyl-DNA phosphodiesterase 1 (TDP1): qHTS in cells in absence of CPT; Potency, µM (titrated, usually from 46.2 µM), for inactives: top-dose activity change, negative = growth inhibition, hits mostly inhibitors; actives 15% (n = 420,000); DT40 Tdp1-/- hTDP1 cells, no CPT, ATP luminescence, 48 h; AID 686978, 2013; further: potency means the concentration at half of the fitted maximal effect; on the % scale 0 is the no-effect control and ±100 the full control effect; nearly all actives have a fitted effect of over 55% in size
#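 Readout: luminescence from CellTiter-Glo after 30 min in the dark at RT. Cells: DT40 Tdp1-/- with stable hTDP1, 400/well. Exposure: compounds alone, ≥48 hr, 37 °C.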
# TDP1 cell CPT = qHTS for Inhibitors of human tyrosyl-DNA phosphodiesterase 1 (TDP1): qHTS in cells in presence of CPT; actives 12% (n = 420,000); chicken DT40 Tdp1-/-;hTDP1 cells + 20 nM CPT, ATP luminescence, 48 h; Potency, µM (top dose mostly 46.2 µM), for the others: at the highest dose activity change, negative = growth inhibition, hits mostly inhibitors; further: potency means the concentration at half of the fitted maximal effect; on the % scale 0 is the no-effect control and ±100 the full control effect; nearly all actives have a fitted effect of over 55% in size
#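 Chicken DT40 Tdp1-/- cells stably complemented with human TDP1 were seeded at 400 cells/well in medium containing 20 nM camptothecin, exposed to pin-transferred compounds, and grown at 37 °C for at least 48 hr. Viability was read as ATP luminescence.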
# Numbers without * were called inactive; ? = inconclusive; . = no result shown; [ ] = dose if it differs, or a comment. Unless noted, the call rests on the fitted dose curve; in most records, active means well fitted curve in the direction sought with a large enough effect; inconclusive means small, poorly fitted or top-dose-only effect, or another doubt; inactive means no such curve, though single readings can be large; an effect the other way counts as inactive or inconclusive.
SMILES,uPA surface inh,miR-21 act,TDP1 inh,DT40 TDP1 no CPT,TDP1 cell CPT
CCOC(=O)c1ccc(NC(C)=O)c([N+](=O)[O-])c1,-1.4%,-9.9%,5.2%,-100.5%,25.9µM*
COc1ccc(OC)c(CNC(=O)c2cc(-c3ccc(Cl)s3)nc3ccccc23)c1,.,2.1%,-0.9%,9.2µM*,14.6µM*
CCSc1nc2ccccc2n1CC(N)=O,.,-5.1%,2.4%,-7.3%,-17.4%
COc1ccc(C(=O)CCN2CCC(C)CC2)cc1,-24.4%,4.7%,.,11.6µM*,13µM*
CCOC(=O)[C@@H]1[C@H]2COc3ccc(Br)cc3[C@@H]2N2C(=O)N(c3ccc(C(F)(F)F)cc3)C(=O)[C@]12C,5.7%,-0.8%,.,16.4µM*,?
COc1ccc(C#Cc2ccc3c(c2)c(=O)c2ccccc2n3C)cc1,3.7%,-10.5%,.,18.4µM*,?
O=C(Nc1cccc(Cl)c1)Nc1ccnc(-c2cccnc2)n1,26.0%,0.9%,8.1%,20.6µM*,?
Cc1ccccc1C(=O)Nc1ccc(N(C)C)c2ccccc12,-0.6%,-19.0%,.,3.66µM*,?
COc1cc(/C=N/NC(=O)C(C)Nc2n[nH]c(=O)[nH]c2=O)cc(OC)c1O (centres undefined),0.8%,-8.2%,-10.8%,-3.9%,19.0%
COc1ccc(CNc2ncnc3nc[nH]c23)cc1OC,.,.,2.6%,-10.7%,?
Cc1sc2c(c1C)c(=O)n(CCc1ccccc1)c(=O)n2Cc1ccc(F)cc1,.,-0.7%,4.5%,18.4µM*,?
COC(=O)C1CCN(CCCOc2ccc(CN3CCN(c4ccc([N+](=O)[O-])cc4)CC3)cc2)CC1,6.1%,5.0%,-2.7%,20.6µM*,-84.1%
O=[N+]([O-])c1ccc(COc2cccc(CN3CCCCC3)c2)cc1,-16.6%,.,.,16.4µM*,?
CCc1ccccc1NC(=O)CN1CCN(C(=O)c2ccc(OCc3cn4ccccc4n3)cc2)CC1,0.8%,.,-4.6%,-5.0%,5.7%
Cc1cc2ccccc2n1-c1ccc(C(=O)N2CCC(C(=O)NCc3ccccc3Cl)CC2)s1,.,-1.3%,5.3%,-97.0%,16.4µM*
Nc1nnc(SCc2nc3scc(-c4ccccc4)c3c(=O)[nH]2)s1,11.6%,2.3%,.,18.4µM*,23.1µM*
CCOc1cc(CNCC(C)C)cc(Cl)c1OCc1ccccc1,-15.6%,16.4%,4.8%,20.6µM*,?
O=C(COC(=O)c1cc(S(=O)(=O)N2CCOCC2)ccc1Cl)NC1CCCCC1,.,.,.,?,1.4%
CCN(CC)S(=O)(=O)c1cccc(NC(=O)CCSc2ccc(Cl)cc2)c1,-14.9%,24.2%,8.5%,20.6µM*,16.4µM*
Cc1cc(=O)n2nc(N3CCCC3C(=O)Nc3cccc(F)c3)sc2n1 (centres undefined),-8.5%,-7.1%,.,-24.5%,-0.3%
COC(=O)c1ccc(NC(=O)CC2C(=O)N(c3cccc(OC)c3)C(=O)N2Cc2cccc(OC)c2)cc1 (centres undefined),.,9.8%,5.6%,14.6µM*,?
CN(Cc1ccc(C(C)(C)C)cc1)C(=O)C1CCN(C(=O)Nc2ccccc2)CC1,-3.8%,.,-1.9%[0.505 µM],23.1µM*,?
O=C1Nc2ccccc2C1C(C[N+](=O)[O-])c1ccccn1 (centres undefined),-7.7%,-0.2%,.,-15.9%,-2.8%
Cc1nc(-c2ccc(S(=O)(=O)NCC3CCN(C(=O)OC(C)(C)C)CC3)s2)cs1,14.1%,-0.4%,5.0%,?,?
O=C(NC1CCCCC1)C(c1ccco1)N(CCc1ccccc1)C(=O)C(F)(F)F (centres undefined),-6.1%,-3.7%,0.0%,23.1µM*,23.1µM*
NCCCC[C@H]1CNC(=S)N1CCc1cc(C(F)(F)F)cc(C(F)(F)F)c1,-2.1%,-5.6%,0.0%,?,?
Cc1cc(Cl)nc(Cl)c1C(=O)NCCc1ccccc1,?,.,0.2%,5.2%,-7.5%
Cc1ccc(S(=O)(=O)c2c(Nc3cc(C)ccc3C)sc(C(=O)c3ccc4c(c3)OCO4)c2N)cc1,.,1.2%,0.6%,7.31µM*,6.51µM*

# Compound activity as filed in PubChem BioAssay.
